The supplement of paper PMC6555819

Columns and labels:
Test in all cases: PBM binding z-score (relative to random genomic background probes); higher = stronger binding; sequences stand for … in GC…GCGATTGACAGCGTAGAATGAAGG
[1] = system: RARb homodimer (NR concentration 270 nM)
Method in brief: (§1)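 Random background probes are the reference for binding z-scores. These scores derive from regression-normalized fluorescence on custom Agilent 4×180K protein-binding microarrays incubated 1 h with ligand-free nuclear receptor dimers. Binding was detected with antibodies against each partner (one per run).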

[2] = system: RARg:RXRa (NR concentration 270 nM, RXRa partner concentration 90 nM)
Method in brief: as §1

[3] = system: RARg homodimer (NR concentration 270 nM)
Method in brief: as §1

[4] = system: RXRa DBDmut IVT, anti-RXR (DBD mutation: RXRa K156A/R161A, NR concentration 90 nM)
Method in brief: as §1

[5] = system: RXRa homodimer (NR concentration 180 nM)
Method in brief: as §1

[6] = system: THRa:RXRa (NR concentration 90 nM, RXRa partner concentration 90 nM)
Method in brief: as §1

[7] = system: THRa homodimer (NR concentration 90 nM)
Method in brief: as §1

[8] = system: VDR homodimer (NR concentration 270 nM)
Method in brief: as §1

Sequence | PBM binding z-score [1] | PBM binding z-score [2] | PBM binding z-score [3] | PBM binding z-score [4] | PBM binding z-score [5] | PBM binding z-score [6] | PBM binding z-score [7] | PBM binding z-score [8]
CCTTACGGATCACTCCAGGTTATAGCATCGGAGT | 0.563 | 0.297 | 0.583 | 0.552 | 0.224 | 3.06 | 0.842 | 0.677
TTGCCTAGGTCATGCGGGCCAGTATAGTGTCGGC | 2.96 | 3.93 | 4.33 | 0.791 | 2.76 | 3.08 | 0.807 | 0.421
CTCGAAAGGTCGTGCTCAGGTGAGGATACCAAAC | 2.88 | 5.12 | 3.74 | 2.24 | 4.62 | 4.22 | 2.06 | 0.965
AGAACGAGGGCACGCTGAGTAGATAGCAGAGTAG | 0.843 | 1.94 | 2.23 | 1.58 | 1.45 | 1.58 | -0.259 | 0.46
ACTCGGACGACAAAGGTCAGAGCTACGCCAGTGA | 4.21 | 4.65 | 4.6 | -0.0196 | 4.83 | 2.75 | -0.0567 | 0.688
AATACAGGGTCATCGTAGGCCAAAGTACGCACAG | 3.71 | 5.86 | 5.3 | 3.63 | 6.87 | 4.53 | 1.34 | 3.98
ACTCGGAGGACGAAGGTCAGAGCTACGCCAGTGA | 2.86 | 2.9 | 2.48 | 0.315 | 2.01 | 1.64 | -0.396 | 0.109
ACAGACAGGTGATGAAGGTAACGCAGGCTATCAT | 0.353 | 0.208 | 0.319 | -0.195 | 0.253 | 0.435 | -0.159 | -0.267
ATCTCTAGGTAATGTTCAGTGAAAGATCGATAGA | -0.207 | 0.262 | 0.561 | 0.333 | 0.234 | 0.493 | 0.382 | 0.364
TCTGCTAGGGCAGTTGGTCAGCTAACGAGCTGCC | 0.33 | -0.0411 | 0.49 | -0.0574 | -0.74 | -0.754 | -0.968 | -1.08
GCTGCTAGGTCAGGTTGGTCAGCTACCGGGTACG | 2.79 | 2.17 | 3.73 | 0.371 | 0.808 | 1.76 | 0.717 | 0.476
CCTCGGAGGACAACAGAAGGTCAGAGCTGCCAGA | 3.55 | 3.3 | 3.27 | 0.274 | 1.54 | 2.36 | 0.481 | 0.506
CGAACTAGGTCATTGACAGGACCGTGAATAGTAA | 2.09 | 3.59 | 3.95 | 2.37 | 2.17 | 2.32 | 0.476 | 1.15
CGTCAAAGTTCAAATAAGGTAACGTAAAGCACGC | 4.02 | 5.64 | 6.52 | 4.78 | 5.4 | 5.07 | 2.01 | 4.33
CCTGCTAGGTCATGGTCGGCTAATCTACAGTATG | 2.46 | 3.92 | 4.63 | 1.75 | 2.82 | 3.01 | 1.29 | 0.379
CCGACTGGGGTATAAGGTTACCATAAGCCAGCCC | 0.893 | 0.542 | 0.421 | -0.174 | 1.11 | 2.02 | 1.21 | -0.0356
TTACCAAGGTTAAGGTCGTTGATCCCTCTGTAGA | 2.57 | 2.63 | 2.31 | 1.41 | 3.4 | 3.73 | 3.45 | 2.83
GATACAGGGTCTAGGCCAGAGTACGCGTATTGAT | -0.143 | 0.0579 | 0.175 | -0.382 | -0.304 | -0.508 | -0.824 | 0.154
CAACCTAGGTCAAGAGGTCAAAGTCCGCTTCCCG | 5.47 | 8.21 | 7.78 | 3.12 | 8.82 | 4.18 | 2.41 | 4.38

Sequence | PBM binding z-score [1] | PBM binding z-score [2] | PBM binding z-score [3] | PBM binding z-score [4] | PBM binding z-score [5] | PBM binding z-score [6] | PBM binding z-score [7] | PBM binding z-score [8]
CCGACTGGGGCATAAGGTTACCAGAAGCCAGCCC | 1.99 | 1.86 | 1.08 | -0.501 | 1.26 | 2.28 | 1.23 | -0.301
TCTGCTAGGTCAACGATGGCCAGCTAATCTGCTA | 2.85 | 3.75 | 4.72 | 0.868 | 2.35 | 2.6 | 0.486 | -0.708
TTACCAAGGTGAGCTGAGGTAGTTGATCCAACTC | 0.264 | -0.0541 | 0.00581 | -0.913 | -0.0499 | 3.02 | 0.0435 | -0.88
GGAACGAAGGCAAGTTGATAGCAGAGTTTGATGG | -0.711 | -0.376 | -0.138 | 0.098 | -0.667 | -0.824 | -1.3 | -0.0459
CCTCGGAGGACAGAAGGTCAGAGTTGTCCGCTTT | 3.6 | 3.24 | 2.91 | 0.56 | 1.73 | 2.08 | 0.133 | 0.396
GCTAGCAGGCCATTTGGGTCAGTCAATGACGGGC | 1.42 | 0.49 | 1.01 | -0.27 | 0.218 | 0.812 | -0.371 | -0.151
CTCGAAAGGTCGTGCTCGGGTGAGTATACCAAAC | 2.72 | 5.23 | 3.77 | 1.4 | 4.73 | 3.75 | 0.478 | 0.996
ATATGTAGGTTATCGGGTCATTCACTTTGCGCAT | 3.14 | 3.43 | 2.55 | 1.88 | 3.56 | 3.39 | 2.94 | 3.12
AGTCAAAGTTCAGGACGCGGTAACGTAAAGCACG | 3.04 | 4.4 | 4.94 | 2.98 | 2.78 | 2.74 | 1.23 | 1.79
TCATATGGGTAAACAGGTGAAAGTCCGTAAGTTA | 0.47 | 0.0718 | -0.135 | 0.95 | 0.566 | 0.434 | -0.368 | -0.103
CAGACTAGGTCAGGGCCAGTATAGGAGGAACGTT | 2.28 | 2.67 | 3.34 | -0.345 | 1.3 | 1.65 | 0.0626 | -0.295
CCTCAAAGTTCAACTAAGGTAACGTAAAGCACGC | 4.3 | 6.18 | 6.74 | 4.41 | 5.11 | 5.29 | 2.38 | 4.44
CCGAGTAGGTAATGGGGCATTCAGGCAACGGTGA | 0.64 | -0.0696 | 0.0893 | -0.575 | 0.0759 | 0.219 | 0.00825 | -0.22
ATACCAAGGTGATCGTGAGGTTGTTGATACTAAC | 0.567 | 0.576 | 0.356 | 0.169 | 0.593 | 1.89 | 0.949 | 0.36
CCTACTGGGCCATCAGGTTATTGATATCAACGTT | 0.464 | 0.256 | 0.522 | -0.157 | 0.0138 | 0.797 | 0.712 | -0.275
CCTTACGGGTCACTGACAGGTTATAGCATTTGGA | 3.39 | 6.19 | 4.95 | 1.95 | 5.59 | 2.98 | 0.283 | 1.03
AGTCAAAGTTCATATAGGTAACGTAAGATATGCT | 3.55 | 5.1 | 5.32 | 4.83 | 4.41 | 2.28 | -0.342 | 5.14
CCTTACGGGTCACTGACAGGTTCTAGCATTTGGA | 3.15 | 4.85 | 4.15 | 1.95 | 4.61 | 2.45 | 0.145 | 1.03
CGTCCAAGGTCAGCAGGTCAGTGCAAGCGACGTG | 4.99 | 6.35 | 6.82 | 2.29 | 4.74 | 3.77 | 2.47 | 2.18

Sequence | PBM binding z-score [1] | PBM binding z-score [2] | PBM binding z-score [3] | PBM binding z-score [4] | PBM binding z-score [5] | PBM binding z-score [6] | PBM binding z-score [7] | PBM binding z-score [8]
TATACAGGGCCAAAGGCCAGAGTACGAATGTCGA | 1.12 | 1.16 | 1.47 | -0.775 | 0.74 | -0.149 | -0.814 | 0.291
AATATAGGGTCACTAGGCCAGAGTAGGTACGAAT | 3.3 | 5.24 | 4.94 | 2.94 | 5.71 | 3.61 | 1.67 | 2.21
ACTCGGAGGACAATGGTCAGAGCTACGCCAGTGA | 0.454 | 0.217 | 0.925 | 0.216 | -0.0471 | 0.235 | -0.526 | -0.36
TCTTGTAGACCAAGCAGGTTAAGAAAGCCTGAGT | 0.377 | 0.0625 | -0.186 | 0.787 | 0.346 | 0.395 | -0.407 | 0.173
ATCTCTAGGTAAAAGTTCAGGGAATCCCGAGGAT | 2.58 | 2.3 | 2.18 | 0.858 | 2.15 | 1.54 | 0.461 | 1.7
CCTTACGGGTCACTGACAGGTTTTAGCATTTGGA | 3.06 | 4.89 | 4.41 | 1.81 | 4.92 | 2.53 | 0.0377 | 1.01
ATCGAAAGGTCGTGAGGTGAATATACAGAAAGGC | 3.06 | 4.98 | 3.95 | 1.72 | 5.61 | 3.72 | 1.77 | 1.24
GTACCAAGGAGAATAGGTCGTTGATGAGTAGGCG | 0.0836 | 0.268 | 0.222 | -0.343 | 0.654 | -0.111 | -0.986 | -0.123
TTTTGTAGATCAGCAGGTTAAGAAAGCTGGCCAA | 0.145 | -0.111 | -0.252 | -0.708 | 0.104 | 0.144 | -0.308 | -0.168
CAAACTAGGTCACCGGAATGTCAAAGTCCGCATG | 4.04 | 5.43 | 5.46 | 1.81 | 3.7 | 3.71 | 2.04 | 0.883
AATACAGGGTCACTAGGCAAGAGTAGGTACGAAT | 2.95 | 5.02 | 4.81 | 2.61 | 5.45 | 3.48 | 1.19 | 2.42
TCTATCAGTTGATTAGGGCAACCGAAACAGCGGA | 0.548 | 0.522 | 0.467 | 0.825 | 0.276 | 0.643 | -0.0881 | -0.1
GCGAGTGGGGCAAAGCAGGTTACCATAAGGTTGG | 1.29 | 0.324 | 0.332 | -0.292 | 0.339 | 2.93 | 0.0981 | -0.134
ATCGAAAGGTCGAAGGTGATTATACCCACCCGAA | 2.14 | 4.11 | 3.87 | 0.956 | 4.77 | 1.97 | 0.193 | 0.477
ATCTCTAGGTACAAGTTCAGTGAATCCCGAGGAT | 1.52 | 0.997 | 1.14 | 1.93 | 0.729 | 0.819 | 0.457 | 2.83
ATCTCTAGGTAAACGTTCAGTGAATCCCGAGGAT | -0.498 | 0.172 | 0.369 | -0.148 | 0.0015 | 0.136 | 0.162 | -0.489
ATCTCTAGGTAAAACTCAGTTCAGTGAAGAACGC | 0.751 | 0.623 | 0.586 | 0.726 | 0.153 | 1.18 | 0.901 | 2.13
GCTAGTTGGTCAGTAAAAGGTCACACTCCGGTCG | 5.07 | 5.14 | 4.48 | 0.827 | 5.23 | 3.58 | 2.19 | 1.59
ACAGACAGCTGATGAAGGTAACTCAGGCTATCAT | -0.303 | 0.146 | 0.225 | -0.306 | 0.083 | 0.595 | -0.25 | 0.0545
